C diff growth: blocks growth of Clostridium difficile | Clostridium difficile clinical isolate growth, OD600, 24 h; hits give low values | growth activity, negative = inhibition, % at 16 µg/mL (by protocol) | 86,000 compounds, 0.25% hits | AID 1259249;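 active = mean growth activity at or below -80% and every replicate also at or below -80%; inconclusive = mean at or below -80% but some replicate above -80%; inactive = mean growth activity above -80%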;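 also: 0% = DMSO wells and -100% = levofloxacin 16 µg/mL wells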
T cruzi growth-1: blocks T. cruzi growth in NIH3T3 culture. T. cruzi beta-gal in NIH3T3, GalScreen luminescence, 90 h. inhibition, % at 8.34 µM. 77,000 compounds, 5.9% hits. AID 624255;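 active = mean inhibition above about 93%, with at least 55% of replicates each passing it, limit read from the data, passing the limit was not always enough; inconclusive = only one of those two conditions holds; inactive = neither condition holds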
T cruzi growth-2: inhibitors of T. cruzi proliferation; inhibition, % at 8.35 µM; T. cruzi beta-gal in NIH3T3, GalScreen luminescence, 90 h; shares compounds with T cruzi growth-1; AID 651739; 5,600 compounds, 72% hits;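 active = mean replicate inhibition above about 95% and at least 55% of replicates individually reaching it, limit read from the data; inconclusive = only one of the two criteria is met; inactive = neither criterion is met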
T cruzi growth-3: blocks T. cruzi growth in NIH3T3 host cells; shares compounds with T cruzi growth-1; T. cruzi beta-gal in NIH3T3, GalScreen luminescence, 90 h; inhibition, % at 2.09 µM; 5,600 compounds, 21% hits;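 active = mean inhibition above about 95%, with at least 55% of replicates also reaching it, limit read from the data; inconclusive = meets just one of the two conditions; inactive = meets neither condition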;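 also: plate controls were neutral control median for no effect and positive control median for full effect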
NIH3T3 tox: cytotoxicity in mouse NIH/3T3 fibroblasts; shares compounds with T cruzi growth-1; NIH/3T3 viability, CellTiter-Glo ATP luminescence, 90 h; cytotoxicity (signal decrease), % at 8.35 µM; 5,600 compounds, 14% hits;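 active = mean signal decrease across replicates above about 35% based on untreated-well scatter, with enough replicates individually passing, limit read from the data; inconclusive = no rule stated though some were filed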;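 also: 0% = median of neutral control wells and 100% = median of positive control wells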
NIH3T3 tox 2: NIH/3T3 (mouse) viability loss; shares compounds with T cruzi growth-1; NIH/3T3 viability, CellTiter-Glo ATP luminescence, 90 h; inhibition, % at 24.9 µM; 5,600 compounds, 56% hits;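 active = mean loss of cell viability signal at or above a set limit, and enough replicates individually reaching it; inconclusive = meets only the mean limit or only the replicate share; inactive = meets neither condition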;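 also: 0% = median of neutral control wells and 100% = median of positive control wells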
* marks the source's active call; other numbers are inactive results; ? = inconclusive; . = no result given. The sample as a whole holds a higher share of hits than the screen did.

SMILES	C diff growth	T cruzi growth-1	T cruzi growth-2	T cruzi growth-3	NIH3T3 tox	NIH3T3 tox 2
C[C@H]1CN([C@@H](C)CO)S(=O)(=O)c2ccc(C#Cc3ccccc3)cc2O[C@@H]1CN(C)S(=O)(=O)c1ccccc1F	5	125*	98*	103*	-17	29*
Cc1nc(N2[C@H](C#N)[C@H](c3ccccc3)[C@H]2CO)sc1C	-9	-3	.	.	.	.
C/C=C/c1ccc2c(c1)O[C@H](CN(C)C(=O)Nc1cccc(F)c1)[C@@H](C)CN([C@@H](C)CO)S2(=O)=O	4	42	.	.	.	.
C[C@@H]1CN([C@@H](C)CO)C(=O)Cc2cc(N(C)C)ccc2O[C@H]1CN(C)Cc1ccc(C(=O)O)cc1	-1	29	.	.	.	.
COc1ccc(S(=O)(=O)Nc2ccc3c(c2)C(=O)N([C@@H](C)CO)C[C@H](C)[C@H](CN(C)S(=O)(=O)c2ccc(OC)cc2)OCCCC[C@@H](C)O3)cc1	-3	93*	106*	80	16	23
CCC(=O)N1CC2(C1)[C@@H](c1ccc(-c3ccc(F)cc3)cc1)[C@H](CO)N2C(=O)CC	-3	.	.	.	.	.
C[C@@H]1CCCCO[C@@H](CN(C)C(=O)Nc2ccc(C(F)(F)F)cc2)[C@H](C)CN([C@@H](C)CO)C(=O)c2cc(NC(=O)NC3CCCCC3)ccc2O1	0	?	101*	84	3	-6
N#Cc1ccc(-c2ccc3c(c2)[C@H]2[C@H](CCN2C(=O)c2ccccc2F)[C@H](CO)N3)cc1	2	88	.	.	.	.
C[C@H]1CN([C@@H](C)CO)C(=O)c2cc(NC(=O)Nc3ccc(C(F)(F)F)cc3)ccc2O[C@@H]1CN(C)S(=O)(=O)c1cccs1	-6	90	.	.	.	.
CO[C@@H](CN(C)S(=O)(=O)c1ccc(C)cc1)[C@H](C)CN(Cc1ccccc1Cl)[C@H](C)CO	.	14	.	.	.	.
O=C(Nc1ccc(F)cc1)N[C@H]1CC[C@@H](CCn2cc(-c3ccccc3F)nn2)O[C@@H]1CO	0	.	.	.	.	.
CN1c2ccc(-c3cccc(C#N)c3)cc2[C@H]2[C@H](CCN2C(=O)CN2CCOCC2)[C@H]1CO	-9	?	108*	9	2	16
C[C@@H]1CN([C@@H](C)CO)C(=O)c2cc(NC(=O)NC3CCCCC3)ccc2O[C@@H](C)CCCCO[C@H]1CN(C)C(=O)Nc1cccc2ccccc12	-3	53	.	.	.	.
CN(C)C(=O)c1ccc(-c2ccc3c(c2)[C@H]2[C@H](CCN2Cc2ccc4c(c2)OCO4)[C@@H](CO)N3)cc1	67	53	.	.	.	.
CO[C@H]1CN(C)C(=O)c2cc(NC(C)=O)ccc2OC[C@@H](C)N(C(=O)CN2CCOCC2)C[C@H]1C	.	-27	.	.	.	.
COc1cccc(NC(=O)N(C)C[C@H]2Oc3cc(C#Cc4ccccc4)ccc3S(=O)(=O)N([C@H](C)CO)C[C@@H]2C)c1	1	94*	113*	89	24	21
Cc1cccc(-c2ccc([C@@H]3[C@@H](CO)N4CCCCN(S(=O)(=O)c5cccc(C)c5)C[C@@H]34)cc2)c1	-9	89	.	.	.	.
C[C@@H]1CN([C@@H](C)CO)C(=O)c2cc(NC(=O)CCCN(C)C)ccc2O[C@@H](C)CCCCO[C@H]1CN(C)S(=O)(=O)c1ccccc1	-2	-3	.	.	.	.
C[C@H](CO)N1C[C@H](C)[C@@H](CN(C)Cc2ccc(Oc3ccccc3)cc2)Oc2c(NC(=O)c3ccc(-c4nccs4)cc3)cccc2C1=O	.	?	100*	112*	-8	-11
COCC#Cc1ccc2c(c1)O[C@@H](CN(C)Cc1ccccc1F)[C@H](C)CN([C@@H](C)CO)S2(=O)=O	0	23	.	.	.	.
O=C(C[C@@H]1CC[C@@H]2[C@H](COC[C@@H](O)CN2C(=O)Nc2cc(Cl)cc(Cl)c2)O1)N1CCCCC1	.	79	.	.	.	.
COc1ccc2c3c([nH]c2c1)[C@H](CO)N(C(=O)C1CCC1)CC31CCN(C(=O)c2ccccn2)CC1	0	.	.	.	.	.
COc1ccccc1-c1cn(CC[C@H]2CC[C@H](NC(=O)c3cnccn3)[C@@H](CO)O2)nn1	-3	17	.	.	.	.
O=C(C[C@@H]1CC[C@@H]2[C@H](COC[C@@H](O)CN2C(=O)Nc2cccc(Cl)c2)O1)N1CCCCC1	29	109*	39	21	-1	-21
